This is a sample that favours compounds with a hit; in the whole collection about 3.5% have one here.
TbPYK inhibitor – inhibitors of Trypanosoma brucei pyruvate kinase | Q57TT1 | TbPYK enzyme, Kinase-Glo Plus ATP luminescence, 45 min | Potency, µM (series often up to 76.8 µM), inactives show at the highest dose activity, negative = inhibition, most hits filed as inhibitors | 0.12% of 410,000 active | AID 624173; also: % is scaled to controls: 0 for no effect and ±100 for the full control effect; nearly all actives have a fitted effect of over 50% in size
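Luminescent Kinase-Glo Plus end-point after 45 min room-temperature reaction of T. brucei pyruvate kinase started with 130 uM ADP (final). Buffer TEA 50 mM pH 7.2 with KCl, MgCl2, BSA, Tween-20; titration-based qHTS with fitted concentration-effect curves.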
LmPK inhibitor – inhibitors of Leishmania mexicana pyruvate kinase | purified LmPK, Kinase-Glo ATP luminescence, 1 h | AID 1721 | 0.37% of 290,000 active | Potency, µM (doses to about 57.5 µM), for inactives: at the top dose activity change, negative = inhibition, usual class: inhibitors | Q27686; also: % is scaled to controls: 0 for no effect and ±100 for the full control effect
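0.1 nM LmPK, 0.5 mM PEP, 0.1 mM ADP; 50 mM imidazole pH 7.2, 7 mM MgCl2, 50 mM KCl; 1 h RT. Kinase-Glo luminescence readout, normalized to no-enzyme (full inhibition) and uninhibited wells.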
FBPA Giardia inh – blocks Giardia fructose-bisphosphate aldolase activity | purified Giardia FBPA | A8B2U2 | Potency, µM (doses to about 59.6 µM), without a hit: at the highest dose activity, negative = inhibition, actives largely listed as inhibitors | 0.71% of 290,000 active; also: % is scaled to controls: 0 for no effect and ±100 for the full control effect; nearly all actives have a fitted effect of over 55% in size
Target sequence (A8B2U2 whole entry, looked up): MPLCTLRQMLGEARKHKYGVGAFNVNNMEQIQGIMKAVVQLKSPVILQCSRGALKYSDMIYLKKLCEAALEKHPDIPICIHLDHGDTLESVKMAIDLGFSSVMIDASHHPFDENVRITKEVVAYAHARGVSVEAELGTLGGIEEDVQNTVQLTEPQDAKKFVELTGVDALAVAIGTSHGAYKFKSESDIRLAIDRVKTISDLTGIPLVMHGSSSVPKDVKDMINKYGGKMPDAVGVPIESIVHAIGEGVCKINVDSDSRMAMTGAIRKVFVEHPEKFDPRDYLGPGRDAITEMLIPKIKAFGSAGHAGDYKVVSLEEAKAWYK
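40 nM FBPA preincubated 10 min at RT with compound (up to 57.5 uM final), then substrate plus GAPDH/TPI/NAD/arsenate coupling and diaphorase/resazurin added. Fluorescence read after 20 min at RT, 525/598 nm.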
RE007 growth inh – less growth of the S. pombe RE007 Vpr strain; S. pombe RE007 Vpr strain, BacTiter-Glo ATP luminescence, 24 h; Potency, µM (top dose mostly 92.2 µM), for the others: top-dose activity change, negative = less growth, actives largely listed as inhibitors; 0.21% of 360,000 active; active = well fitted falling curve with a large enough effect; inconclusive = small, poorly fitted or top-dose-only effect; inactive = no such curve, though single readings can be large or run the other way; also: % is scaled to controls: 0 for no effect and ±100 for the full control effect; nearly all actives have a fitted effect of over 50% in size
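Fission yeast strain RE007, carrying one chromosomally integrated HIV-1 vpr copy, was seeded at OD 0.01 in PMG+AL medium with 23 nL pinned compound. After 24 h at 30 °C and 99% humidity, viability was read by BacTiter-Glo luminescence.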
NS1 function inh – influenza NS1 inhibition; Potency, µM (series often up to 46.1 µM), inactives show at the highest dose activity, positive = more growth; 0.4% of 270,000 active; AID 2326; calls by dose curve; also: actives are rising curves; nearly all actives have a fitted effect of over 50% in size
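Read-out: OD600 growth recovery of NS1-expressing budding yeast. Cells grown overnight at 30C in -URA glucose medium, washed, resuspended and diluted 1:100 in 2% galactose assay medium, pH 6.0. Same strain lacking NS1 served as positive control.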
Sm TGR block – inhibitors of Schistosoma mansoni thioredoxin glutathione reductase | purified TGR, DTNB reduction, TNB absorbance 405 nm | 3% of 360,000 active | Potency, µM (highest dose often 114 µM), for inactives: top-dose activity change, negative = inhibition, usual class: inhibitors; also: % is scaled to controls: 0 for no effect and ±100 for the full control effect; nearly all actives have a fitted effect of over 60% in size
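TGR 20 nM + NADPH 100 uM (dispensed conc.), cpd preinc 15 min RT; start with NADPH (500 uM addition) then DTNB (15 mM addition). Kinetic TNB absorbance, 405 nm filter. Four-parameter Hill fit across titration.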
Starred values were filed as active, the others as inactive; u = inconclusive; x = not tested or not shown; [ ] = remark or other dose. Unless noted, calls follow the shape of the dose curve; as a rule, active = well fitted curve in the direction sought with a large enough effect; inconclusive = small, poorly fitted or top-dose-only effect, or another doubt; inactive = no such curve, though single readings can be large; an effect the other way counts as inactive or inconclusive. Potency is read from the fitted curve at half-maximal effect.

SMILES	TbPYK inhibitor	LmPK inhibitor	FBPA Giardia inh	RE007 growth inh	NS1 function inh	Sm TGR block
O=C(C1=C[C@@H](C2CC2)C[C@@H](OCCCCO)O1)N1CCOCC1	2%	0%	0%	2%	4%	56µM*
CCOc1ccc(NC(=O)C2Cc3ccccc3N2C(=O)c2ccccc2)cc1 (stereo not drawn)	3%	x	x	x	x	50µM*
N#C/C(=C\c1ccc2c(c1)OCO2)C(N)=S	-3%	2%	-18%	4%	9%	-8%
CC(CCO)Nc1nc2c(c(=O)n(C)c(=O)n2C)n1Cc1ccc(Br)cc1 (stereo not drawn)	-1%	x	x	x	x	0%
O=C(Nc1ccc2c(c1)OCO2)c1ccc(Br)o1	-4%	22µM*	-10%	9%	-78%	0%
COC(=O)c1cc(NC(=O)c2ccc([N+](=O)[O-])cc2)c(=O)oc1C	-6%	1%	-2%	3%	-1%	56µM*
O=C(NC1CCCCCC1)c1ccc2c(c1)sc1nc(-c3ccc(F)cc3)cn12	4%	x	x	x	x	-22%
Cc1ccc(CNC(=O)c2cc(S(=O)(=O)N3CCCCCC3)cn2C)cc1	4%	x	x	x	x	-4%
COc1nc(NCCC2=CCCCC2)nc(OC)n1	8%	-2%	3%	17%	-33%	13%
C/C(=N\NC(=O)c1ccncc1)c1cccs1	-5%	-11%	-5%	-3%	x	24%
O=C(NCC(=O)N(Cc1cccs1)C(C(=O)NC1CCCC1)c1cccnc1)c1ccco1 (stereo not drawn)	0%	2%	1%	13%	-5%	u
COC1(OC)N=C(N)C2(C#N)C(c3ccccc3)NC(C)=CC12C#N (stereo not drawn)	-12%	0%	-27%	18%	8%	-2%
Cc1c(Cl)ccc2sc(N3CCN(C(=O)C4CC4)CC3)nc12	-1%	x	x	x	x	13%
CCc1ccc2occ(CC(=O)NCc3ccccc3)c2c1	-5%	x	x	x	x	-3%
O=C(Cc1ccccc1)Nc1cccc(-c2cn3cccnc3n2)c1	3%	x	x	x	x	4%
Cc1ccc(C2=NN(S(=O)(=O)c3ccccc3)C(c3ccco3)C2)cc1 (stereo not drawn)	-5%	x	x	1%	x	0%
Cc1c(NC(=O)C2CCN(S(=O)(=O)c3ccc(Cl)cc3)CC2)c(=O)n(-c2ccccc2)n1C	-2%	-5%	x	-10%	-4%	15%
O=C(CSc1c2c(nc3cc(Cl)ccc13)CCCC2)NCc1ccco1	-5%	-3%	-1%	16%	-55%	89µM*
CC1CN(C(NC(=O)C(C)(C)C)C(Cl)(Cl)Cl)CC(C)O1 (stereo not drawn)	-4%	0%	1%	13%	u	35µM*
COc1ccc(-c2nc(CS(=O)(=O)CC(=O)Nc3ccc(Cl)cc3)c(C)o2)cc1	1%	-1%	5%	3%	-31%	35µM*
COc1ccc(C(=O)NCS(=O)(=O)c2ccc(C)cc2)cc1	-5%	0%	6%	10%	-6%	11µM*
Cc1ccc(CNC(=O)c2cc(Cl)cc(Cl)c2)n1C	6%	1%	-14%	-7%	-1%	32µM*
O=c1c2ccccc2nc(-c2ccccc2)n1-c1ccccc1	3%	-1%	6%	10%	-10%	8%
CC(C)(C)NC(=O)CCN1CCOCC1	-4%	6%	2%	17%	5%	-1%
COc1cc(/C=N/NC(=O)c2nonc2C)ccc1O	-5%	14µM*	1%	0%	6%	-7%
SMILES	TbPYK inhibitor	LmPK inhibitor	FBPA Giardia inh	RE007 growth inh	NS1 function inh	Sm TGR block
CC(=O)c1cccc(-n2c(CCC(=O)O)ccc2-c2ccccc2)c1	-17%	-2%	10%	-16%	3%	18µM*
COc1cc(OC)c(NC(=O)CSc2cc(=O)n(C)c3ccc(Cl)cc23)cc1Cl	-8%	x	x	x	x	10%
CCCOc1ccc(-c2cc(C(F)(F)F)c(C#N)c(SCCC(=O)O)n2)cc1	-2%	x	x	x	x	-1%
Cc1cc(/C=C2/NC(=O)NC2=O)c(C)n1C	-2%	0%	u	0%	x	14µM*
CC(=O)OC1C2CCC1C(N1CCCCC1)CC2 (stereo not drawn)	-8%	3%	-2%	-8%	x	6%
CCCCN(CCCC)CCNC(=O)c1cc(=O)[nH]c2ccc(S(=O)(=O)N3CCCCCC3)cc12	4%	x	x	x	x	-3%
Cc1ccc(Cl)cc1NC(=O)Cn1nnc2sc3c(c2c1=O)CCC(C(C)(C)C)C3 (stereo not drawn)	0%	x	x	x	x	6%
Cc1ccc(N(Cc2cc3ccccc3[nH]c2=O)C(=O)c2cccc(Cl)c2)cc1	-6%	x	x	x	x	-3%
Cc1ccc(-c2csc(=S)n2CC(=O)OCC(=O)NCc2ccco2)cc1	-11%	1%	-1%	-3%	-7%	40µM*
COc1cc2c(cc1OC)CN(C(=O)c1ccc(Br)o1)CC2	-8%	3%	-8%	8%	-6%	40µM*
CC(C)Cc1nc(S(=O)(=O)c2ccc(Cl)cc2)c(N2CCOCC2)o1	-18%	3%	-29%	2%	7%	2.2µM*
CC1=NN(Cc2ccccc2)C(=O)C1C(c1ccc(Cl)cc1)C(C#N)C#N (stereo not drawn)	-13%	-4%	-27%	-3%	6%	14µM*
CCOC(=O)CC1C(=O)NCCN1C(=O)c1cc2c(=O)n3cccc(C)c3nc2s1 (stereo not drawn)	-9%	-4%	-3%	-12%	-1%	35µM*
CCOc1ccc(CCNC(=O)CN2C(=O)C(CC)Oc3ccccc32)cc1OCC (stereo not drawn)	1%	x	x	x	x	8%
CN(C)c1ccc(C(=C2C=CC(=[N+](C)C)C=C2)c2ccc(N(C)C)cc2)cc1	u	x	16µM*	x	x	x
Cc1nnc(N/N=C/c2ccc(Br)cc2)n1N	-3%	11%	u	2%	-96%	-27%
COc1ccc(CN(C)CCc2ccccn2)cc1OC	-1%	9%	6.3µM*	12%	-2%	2%
O=C(CCl)c1ccc2c(c1)CCN2C(=O)C1CCCCC1	-3%	1%	-9%	11µM*	x	1.3µM*
COC(=O)C1=C(C(=O)OC)[C@@H]2Nc3ccccc3[C@@]23C[C@@H](C(=O)OC)N(S(=O)(=O)c2cccs2)C3=N1	x	4%[11.5 µM]	7%[12.9 µM]	x	x	x
COc1ccc(C(=O)NCC(c2ccc3c(c2)OCO3)N2CCN(C)CC2)cc1OC (stereo not drawn)	1%	x	x	x	x	5%
CCCCC/C=C\C/C=C\C/C=C\CCCCC(=O)O	6%	x	4%	2%[18.4 µM]	x	28µM*

High-throughput results from PubChem BioAssay.
